In the supplement of paper PMC10849652:
Of roughly 8,800 targets only a part is listed; those with a hit were picked by preference. About 0.5% of all pairs of compound and target were hits. Unmarked numbers belong to inactive results.

How the values were obtained:
Experiment in all cases: log2 fold change, soluble protein after heating vs DMSO (PISA); higher = thermal stabilisation; K562 lysate, 10 uM; active = over 0.2 and 3.5 SD of the protein, either way, in both replicates (recomputed)
vorinostat = compound: O=C(CCCCCCC(=O)Nc1ccccc1)NO [vorinostat]
In short: (§1)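 Log-two fold change in thermal stability relative to solvent controls is reported from duplicates. For each sample, crude K562 extract from dounce-homogenised pellets in PBS pH 7.4 with 1 mM MgCl2, at 1 mg/mL protein, was treated with 10 μM compound for 30 min. Aliquots heated for 3 min across 48°C-58°C were pooled, brought to 0.5% NP-40 at 4°C and cleared at 21,000xg for 90 min. The supernatant was quantified by TMTpro 16plex LC-MS/MS with channel sums equalised.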

silmitasertib = compound: O=C(O)c1ccc2c(c1)nc(Nc1cccc(Cl)c1)c1ccncc12 [silmitasertib]
In short: as §1

[1] = compound: O=C1NC(=O)C(c2cnc3ccccn23)=C1c1cn2c3c(cc(F)cc13)CN(C(=O)N1CCCCC1)CC2
In short: as §1

[2] = compound: NCC(=O)Nc1ccc(-n2nc(C(F)(F)F)cc2-c2ccc3c(ccc4ccccc43)c2)cc1
In short: as §1

entospletinib = compound: c1cn2cc(-c3ccc4cn[nH]c4c3)nc(Nc3ccc(N4CCOCC4)cc3)c2n1 [entospletinib]
In short: as §1

Sequence of UniProt P30838 (P30838 whole entry, looked up): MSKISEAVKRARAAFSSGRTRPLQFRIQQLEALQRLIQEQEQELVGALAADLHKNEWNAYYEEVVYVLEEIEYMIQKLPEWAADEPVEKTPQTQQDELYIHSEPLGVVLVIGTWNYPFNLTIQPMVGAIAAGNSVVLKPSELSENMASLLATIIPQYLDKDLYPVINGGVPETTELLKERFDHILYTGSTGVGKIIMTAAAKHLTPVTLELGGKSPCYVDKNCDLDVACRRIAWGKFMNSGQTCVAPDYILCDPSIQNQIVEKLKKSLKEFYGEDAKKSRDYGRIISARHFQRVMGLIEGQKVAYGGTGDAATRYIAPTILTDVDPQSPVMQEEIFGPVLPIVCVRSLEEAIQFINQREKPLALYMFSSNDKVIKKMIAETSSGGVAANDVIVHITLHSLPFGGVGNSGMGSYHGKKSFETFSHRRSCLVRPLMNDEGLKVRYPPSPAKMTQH
Sequence of UniProt Q13155 (Q13155 whole entry, looked up): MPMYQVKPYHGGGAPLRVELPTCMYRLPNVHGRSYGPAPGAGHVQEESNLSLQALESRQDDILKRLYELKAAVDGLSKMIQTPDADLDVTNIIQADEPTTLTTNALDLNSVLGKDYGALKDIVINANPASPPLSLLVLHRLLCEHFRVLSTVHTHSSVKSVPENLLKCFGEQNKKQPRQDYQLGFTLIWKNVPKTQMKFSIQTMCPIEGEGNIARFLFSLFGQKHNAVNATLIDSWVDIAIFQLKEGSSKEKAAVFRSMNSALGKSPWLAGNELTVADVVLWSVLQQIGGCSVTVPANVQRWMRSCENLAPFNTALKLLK
Sequence of UniProt Q6P1M9 (Q6P1M9 whole entry, looked up): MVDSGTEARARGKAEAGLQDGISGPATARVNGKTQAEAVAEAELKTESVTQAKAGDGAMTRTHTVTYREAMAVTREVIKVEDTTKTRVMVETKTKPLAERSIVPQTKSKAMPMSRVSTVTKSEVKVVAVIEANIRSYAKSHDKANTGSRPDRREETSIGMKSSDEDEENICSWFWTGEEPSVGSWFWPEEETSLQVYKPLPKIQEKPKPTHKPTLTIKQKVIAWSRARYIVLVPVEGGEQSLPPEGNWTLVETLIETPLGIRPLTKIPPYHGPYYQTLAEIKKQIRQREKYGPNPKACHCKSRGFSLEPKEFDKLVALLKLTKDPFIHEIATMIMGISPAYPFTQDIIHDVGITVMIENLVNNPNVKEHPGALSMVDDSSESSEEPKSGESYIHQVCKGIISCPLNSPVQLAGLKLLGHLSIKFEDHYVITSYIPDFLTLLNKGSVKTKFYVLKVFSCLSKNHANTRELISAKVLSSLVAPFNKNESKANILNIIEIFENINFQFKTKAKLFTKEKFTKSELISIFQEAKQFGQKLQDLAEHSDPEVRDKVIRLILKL
Sequence of UniProt Q9UNA0 (Q9UNA0 whole entry, looked up): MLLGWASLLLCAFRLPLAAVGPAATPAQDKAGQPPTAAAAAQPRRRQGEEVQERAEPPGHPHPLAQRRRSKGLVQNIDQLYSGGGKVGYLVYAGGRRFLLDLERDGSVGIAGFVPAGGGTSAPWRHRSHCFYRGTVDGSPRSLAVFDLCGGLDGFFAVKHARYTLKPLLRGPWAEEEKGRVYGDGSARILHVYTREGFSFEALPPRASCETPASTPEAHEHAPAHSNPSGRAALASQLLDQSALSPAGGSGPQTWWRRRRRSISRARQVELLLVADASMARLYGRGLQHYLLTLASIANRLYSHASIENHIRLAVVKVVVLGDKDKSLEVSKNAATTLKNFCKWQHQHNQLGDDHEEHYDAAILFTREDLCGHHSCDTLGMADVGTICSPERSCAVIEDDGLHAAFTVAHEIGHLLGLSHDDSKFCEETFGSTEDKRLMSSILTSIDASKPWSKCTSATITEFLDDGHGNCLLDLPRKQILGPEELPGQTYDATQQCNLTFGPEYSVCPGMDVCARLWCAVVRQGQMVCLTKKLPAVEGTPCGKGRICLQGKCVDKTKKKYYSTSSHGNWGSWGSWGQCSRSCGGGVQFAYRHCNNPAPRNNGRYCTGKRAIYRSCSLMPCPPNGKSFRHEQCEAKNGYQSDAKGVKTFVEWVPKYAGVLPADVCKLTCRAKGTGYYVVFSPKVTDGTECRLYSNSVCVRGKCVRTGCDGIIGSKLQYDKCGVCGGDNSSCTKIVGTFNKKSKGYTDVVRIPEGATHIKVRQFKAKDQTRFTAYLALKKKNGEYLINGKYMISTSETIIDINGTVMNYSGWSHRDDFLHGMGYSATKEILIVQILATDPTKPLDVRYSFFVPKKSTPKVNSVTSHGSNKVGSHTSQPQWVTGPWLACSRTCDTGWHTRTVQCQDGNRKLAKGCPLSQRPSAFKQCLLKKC
Sequence of UniProt Q8N8A2 (Q8N8A2 whole entry, looked up): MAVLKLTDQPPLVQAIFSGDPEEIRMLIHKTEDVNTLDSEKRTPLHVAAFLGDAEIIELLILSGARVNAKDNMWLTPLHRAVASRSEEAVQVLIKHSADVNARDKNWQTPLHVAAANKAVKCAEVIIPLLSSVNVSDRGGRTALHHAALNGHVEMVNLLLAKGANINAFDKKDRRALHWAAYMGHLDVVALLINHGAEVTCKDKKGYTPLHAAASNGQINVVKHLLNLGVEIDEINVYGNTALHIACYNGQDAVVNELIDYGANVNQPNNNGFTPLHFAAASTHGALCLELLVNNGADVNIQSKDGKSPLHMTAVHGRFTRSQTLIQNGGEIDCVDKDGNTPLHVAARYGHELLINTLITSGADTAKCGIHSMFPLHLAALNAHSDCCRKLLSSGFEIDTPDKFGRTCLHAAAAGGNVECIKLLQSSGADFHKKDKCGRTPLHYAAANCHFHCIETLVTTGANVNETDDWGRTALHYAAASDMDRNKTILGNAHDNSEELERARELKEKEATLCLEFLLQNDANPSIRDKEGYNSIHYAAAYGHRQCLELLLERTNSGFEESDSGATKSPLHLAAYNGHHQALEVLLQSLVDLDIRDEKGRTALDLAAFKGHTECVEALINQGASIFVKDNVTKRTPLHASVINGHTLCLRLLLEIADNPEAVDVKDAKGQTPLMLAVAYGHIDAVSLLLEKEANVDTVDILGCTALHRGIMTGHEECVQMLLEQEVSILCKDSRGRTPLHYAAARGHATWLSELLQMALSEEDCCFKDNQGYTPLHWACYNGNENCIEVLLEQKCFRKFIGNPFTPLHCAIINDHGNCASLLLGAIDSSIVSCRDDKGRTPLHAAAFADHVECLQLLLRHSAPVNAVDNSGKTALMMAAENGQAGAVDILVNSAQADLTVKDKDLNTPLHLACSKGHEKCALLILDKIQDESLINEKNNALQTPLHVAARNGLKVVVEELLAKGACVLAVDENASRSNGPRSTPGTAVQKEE
Sequence of UniProt Q9BXX2 (Q9BXX2 whole entry, looked up): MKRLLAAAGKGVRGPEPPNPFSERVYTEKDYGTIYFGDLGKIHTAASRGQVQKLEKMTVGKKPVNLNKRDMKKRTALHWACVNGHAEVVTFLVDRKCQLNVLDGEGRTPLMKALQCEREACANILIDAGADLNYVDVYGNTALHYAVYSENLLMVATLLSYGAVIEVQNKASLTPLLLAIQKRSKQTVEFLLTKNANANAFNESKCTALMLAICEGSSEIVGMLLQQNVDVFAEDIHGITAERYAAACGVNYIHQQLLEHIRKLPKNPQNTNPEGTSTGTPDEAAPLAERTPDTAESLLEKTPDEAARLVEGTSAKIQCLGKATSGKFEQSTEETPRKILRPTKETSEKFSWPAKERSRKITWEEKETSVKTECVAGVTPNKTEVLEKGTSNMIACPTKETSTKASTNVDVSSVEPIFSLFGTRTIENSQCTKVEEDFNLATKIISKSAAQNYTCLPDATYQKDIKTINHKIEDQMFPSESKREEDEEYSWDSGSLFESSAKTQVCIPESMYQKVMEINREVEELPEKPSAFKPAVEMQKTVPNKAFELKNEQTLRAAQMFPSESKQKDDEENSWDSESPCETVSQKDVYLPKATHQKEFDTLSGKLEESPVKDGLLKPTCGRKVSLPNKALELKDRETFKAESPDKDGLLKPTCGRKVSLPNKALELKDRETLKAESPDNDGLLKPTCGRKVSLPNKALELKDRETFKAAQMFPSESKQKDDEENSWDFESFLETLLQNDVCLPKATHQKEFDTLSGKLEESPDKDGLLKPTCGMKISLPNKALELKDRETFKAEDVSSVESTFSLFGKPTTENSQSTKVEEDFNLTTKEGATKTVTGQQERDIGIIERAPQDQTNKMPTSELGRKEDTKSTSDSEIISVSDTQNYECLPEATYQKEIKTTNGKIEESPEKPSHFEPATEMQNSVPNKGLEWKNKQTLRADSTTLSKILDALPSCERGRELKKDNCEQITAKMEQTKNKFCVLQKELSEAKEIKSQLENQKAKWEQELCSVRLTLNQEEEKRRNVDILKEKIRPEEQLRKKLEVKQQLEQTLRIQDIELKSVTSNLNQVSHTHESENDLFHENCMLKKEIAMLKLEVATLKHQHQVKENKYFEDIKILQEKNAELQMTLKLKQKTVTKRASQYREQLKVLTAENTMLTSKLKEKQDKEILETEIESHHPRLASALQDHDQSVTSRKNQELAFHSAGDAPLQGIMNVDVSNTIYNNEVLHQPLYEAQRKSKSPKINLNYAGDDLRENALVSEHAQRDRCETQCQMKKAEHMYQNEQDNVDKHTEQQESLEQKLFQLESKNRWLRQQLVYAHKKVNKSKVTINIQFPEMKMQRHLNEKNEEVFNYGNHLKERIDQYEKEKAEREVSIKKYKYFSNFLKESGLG
Sequence of UniProt Q9BQI0 (Q9BQI0 whole entry, looked up): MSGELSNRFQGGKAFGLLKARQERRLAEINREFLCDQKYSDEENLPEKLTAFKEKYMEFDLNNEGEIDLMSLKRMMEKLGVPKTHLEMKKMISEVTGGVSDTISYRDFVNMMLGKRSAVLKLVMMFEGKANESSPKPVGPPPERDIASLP
Sequence of UniProt Q9P1F3 (Q9P1F3 whole entry, looked up): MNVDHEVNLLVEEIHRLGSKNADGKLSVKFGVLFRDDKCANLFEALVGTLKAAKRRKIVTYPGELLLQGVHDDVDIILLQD

| Target | log2 fold change (vorinostat) | log2 fold change (silmitasertib) | log2 fold change [1] | log2 fold change [2] | log2 fold change (entospletinib) |
| --- | --- | --- | --- | --- | --- |
| ABRACL (UniProt Q9P1F3) | -0.845 (active) | 0.111 | 0.088 |  |  |
| ADAMTS5 (UniProt Q9UNA0) | 0.028 | -0.065 | 0.062 | 0.137 | -0.125 |
| ANKRD30B (UniProt Q9BXX2) | 0.147 | 0.047 |  | 0.228 | 0.025 |
| ARHGEF2 (UniProt V9GYF0) |  |  |  | 0.157 | 0.081 |
| ALDH3A1 (UniProt P30838) | 0.145 | -0.113 | 0.023 |  |  |
| AIMP2 isoform 2 (UniProt Q13155) |  |  | -0.07 |  |  |
| AIMP2 (UniProt Q13155) | -0.347 (active) | 0.048 | 0.017 | -0.046 | -0.017 |
| ACLY (UniProt P53396) | -0.029 | 0.012 | -0.018 | -0.008 | 0.014 |
| ARGLU1 (UniProt Q9NWB6) | 0.116 | 0.008 | -0.067 | 0.01 | -0.054 |
| ACLY isoform 2 (UniProt P53396) |  |  | -0.061 | 0.091 | -0.047 |
| ANKRD44 isoform 2 (UniProt Q8N8A2) | 0.073 | 0.005 |  | 0.127 | -0.115 |
| AIF1L (UniProt Q9BQI0) | -0.048 | 0.083 | 0.022 |  | 0.116 |
| ARMCX5 (UniProt Q6P1M9) | 0.102 | 0.013 |  | -0.233 | 0.088 |
